According to PubChem BioAssay (NCATS):
Results filed as inconclusive are left out. Activity calls are given as the source filed them. Calls come from the whole dose curve; as a rule, active = well fitted inhibition curve with a large enough effect; inconclusive = small, poorly fitted or top-dose-only effect; inactive = no such curve, though single readings can be large or run the other way.
Potency is the fitted concentration of half-maximal effect.

Test: BET inhibitor-based combinations targeting novel dependencies in MECOM-rearranged (r) AML: HNT-34 cell line (AID 2202234); note: nearly all actives have a fitted effect of over 35% in size;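 for viability (% of control): plate controls were vehicle wells for no effect and cell-free wells for full effect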
Settings: HNT-34 AML viability, CellTiter-Glo luminescence, 48 h; series mostly up to 46 µM; viability (% of control): at the top concentration
Outline: (§1)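 Seeding density was 500 cells/well, and drug exposure lasted 48 hr under standard culture conditions. Read-out used CellTiter-Glo reagent with a 15 min room-temperature incubation before luminescence measurement; AUC and Z-AUC summarize the normalized responses.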
For `CN1C(=O)COc2c(C(=O)NC3CN4CCC3CC4)cc(Cl)cc21` (centres undefined), the “viability (% of control)” value was 101% (inactive). With `Cn1c(COP(=O)(NCCBr)NCCBr)cnc1[N+](=O)[O-]` the “viability (% of control)” value was 101% (inactive). In the case of `N#CC(O[C@@H]1O[C@H](CO[C@@H]2O[C@H](CO)[C@@H](O)[C@H](O)[C@H]2O)[C@@H](O)[C@H](O)[C@H]1O)c1ccccc1` (some centres undefined), the “viability (% of control)” value is reported as 72.3% (inactive). With `C[C@]12COC(=O)C[C@@H]1CC[C@@H]1[C@@H]2CC[C@@]2(C)[C@H]1CC[C@]2(C)O` the “viability (% of control)” value was 97.2% (inactive). With `C/C(O)=C(\C#N)C(=O)Nc1cc(Br)ccc1Br` the “viability (% of control)” value was 88.7% (inactive). For `CC1(C)CC[C@]2(NC(=O)C(C)(F)F)CC[C@]3(C)[C@H](C(=O)C=C4[C@@]5(C)C=C(C#N)C(=O)C(C)(C)[C@@H]5CC[C@]43C)[C@@H]2C1`, the Potency was 1660 nM (active). With `Cc1c(N)nc([C@H](CC(N)=O)NC[C@@H](N)C(N)=O)nc1C(=O)N[C@H](C(=O)N[C@@H](C)[C@H](O)[C@@H](C)C(=O)N[C@@H](C(=O)NCCc1nc(-c2nc(C(=O)NCCC[S+](C)C)cs2)cs1)[C@@H](C)O)C(O[C@H]1O[C@H](CO)[C@H](O)[C@@H](O)[C@H]1O[C@H]1O[C@H](CO)[C@@H](O)[C@H](OC(N)=O)[C@@H]1O)c1cnc[nH]1` (some centres undefined) the Potency was 8110 nM (active). With `CC(C)C[C@H](CN)CC(=O)O` the “viability (% of control)” value was 106% (inactive). In the case of `CC(C)[C@]12O[C@H]1[C@@H]1O[C@@]13[C@@]1(C)CCC4=C(COC4=O)[C@@H]1C[C@@H]1O[C@@]13C2=O`, the Potency is reported as 166 nM (active). In the case of `C[C@@H]1O[C@@H](O[C@@H]2C=C3CC[C@@H]4[C@H](CC[C@]5(C)[C@@H](c6ccc(=O)oc6)CC[C@]45O)[C@@]3(C)CC2)[C@H](O)[C@H](O)[C@H]1O`, the Potency is reported as 14.8 nM (active). For `CC(C)(NC(=O)O[C@@H]1CN2CCC1CC2)c1csc(-c2ccc(F)cc2)n1`, the Potency was 14800 nM (active). With `CO/C1=C/C(C)=C\[C@@H](C)[C@@H](O)[C@@H](C)C/C(C)=C\C=C/[C@H](OC)[C@@H]([C@@H](C)[C@@H](O)[C@H](C)[C@@]2(O)C[C@@H](O)[C@H](C)[C@@H](C(C)C)O2)OC1=O` the Potency was 87.9 nM (active). With `C[C@@]12OC(=O)[C@]1([C@@H](O)[C@@H]1C=CCCC1)NC(=O)[C@@H]2CCCl` the Potency was 37.2 nM (active). With `C[C@]12CC[C@H]3[C@@H](CC[C@@]45O[C@@H]4C(O)=C(C#N)C[C@]35C)[C@@H]1CC[C@@H]2O` the “viability (% of control)” value was 87.6% (inactive). In the case of `CO[C@H]1CCC(O[C@H]2C[C@H]([C@]3(C)CC[C@]4(C[C@H](O)[C@@H](C)[C@@H]([C@@H](C)/C=C(\C)C(=O)[C@H](C)C[C@H](C)C(=O)O)O4)O3)O[C@]3(O[C@@H]([C@H]4O[C@@](O)(CO)[C@H](C)C[C@@H]4C)C[C@@H]3C)[C@@H]2C)O[C@@H]1C` (some centres undefined), the Potency is reported as 148 nM (active). For `C/C(=C\c1csc(C)n1)[C@@H]1C[C@@H]2O[C@]2(C)CCC[C@H](C)[C@H](O)[C@@H](C)C(=O)C(C)(C)[C@@H](O)CC(=O)O1`, the Potency was 8.3 nM (active). With `CC(=O)OC[C@H]1O[C@@H]([S-])[C@H](OC(C)=O)[C@@H](OC(C)=O)[C@@H]1OC(C)=O.CC[PH+](CC)CC.[Au]` the Potency was 833 nM (active). In the case of `CC(C)CC(N(C)C)C1(c2ccc(Cl)cc2)CCC1` (centres undefined), the “viability (% of control)” value is reported as 91.5% (inactive). In the case of `COC(=O)[C@]12CCC(C)(C)C[C@H]1[C@H]1C(=O)C=C3[C@@]4(C)C=C(C#N)C(=O)C(C)(C)[C@@H]4CC[C@@]3(C)[C@]1(C)CC2`, the Potency is reported as 1660 nM (active). In the case of `Cc1[nH]ncc1-c1cc2nc([C@@H]3CC4CCN3CC4)[nH]c(=O)c2s1`, the Potency is reported as 9340 nM (active). For `O=S(=O)(F)Cc1ccccc1`, the “viability (% of control)” value was 108% (inactive).

Test: BET inhibitor-based combinations targeting novel dependencies in MECOM-rearranged (r) AML: UCSD-AML1 cell line (AID 2202235); note: nearly all actives have a fitted effect of over 40% in size;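 for viability (% of control): plate controls were DMSO vehicle wells for no effect and blank wells for full effect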
Settings: UCSD-AML1 AML cells viability, CellTiter-Glo, 48 h; series mostly up to 46 µM; viability (% of control): at the top concentration
Outline: as §1
For `O=C(Nc1ccncc1)C(=O)c1cn(Cc2ccc(Cl)cc2)c2ccccc12`, the Potency was 332 nM (active). For `COC(=O)[C@@]12OC[C@]34[C@H]([C@@H](O)[C@@H]1O)[C@@]1(C)CC(=O)C(O)=C(C)[C@@H]1C[C@H]3OC(=O)[C@H](OC(=O)/C=C(\C)C(C)C)[C@@H]24`, the Potency was 3.3 nM (active). For `C[C@]12COC(=O)C[C@@H]1CC[C@@H]1[C@@H]2CC[C@@]2(C)[C@H]1CC[C@]2(C)O`, the “viability (% of control)” value was 107% (inactive). With `O=c1cccc2n1CC1CNC[C@H]2C1` the “viability (% of control)” value was 106% (inactive). In the case of `C/C(O)=C(\C#N)C(=O)Nc1cc(Br)ccc1Br`, the “viability (% of control)” value is reported as 109% (inactive). For `COc1cc(C)[nH]c(=O)c1CNC(=O)c1c(C)n([C@H](C)C2CCN(CC(F)(F)F)CC2)c2ccccc12`, the “viability (% of control)” value was 118% (inactive). For `CC1(C)CC[C@]2(NC(=O)C(C)(F)F)CC[C@]3(C)[C@H](C(=O)C=C4[C@@]5(C)C=C(C#N)C(=O)C(C)(C)[C@@H]5CC[C@]43C)[C@@H]2C1`, the Potency was 1320 nM (active). In the case of `Cc1c(N)nc([C@H](CC(N)=O)NC[C@@H](N)C(N)=O)nc1C(=O)N[C@H](C(=O)N[C@@H](C)[C@H](O)[C@@H](C)C(=O)N[C@@H](C(=O)NCCc1nc(-c2nc(C(=O)NCCC[S+](C)C)cs2)cs1)[C@@H](C)O)C(O[C@H]1O[C@H](CO)[C@H](O)[C@@H](O)[C@H]1O[C@H]1O[C@H](CO)[C@@H](O)[C@H](OC(N)=O)[C@@H]1O)c1cnc[nH]1` (some centres undefined), the “viability (% of control)” value is reported as 109% [at 15.6 µM] (inactive). For `CC(C)C[C@H](CN)CC(=O)O`, the “viability (% of control)” value was 105% (inactive). With `C/C=C(\C)C(=O)N[C@@H](c1ccccc1)[C@@H](O)C(=O)O[C@H]1C[C@@]2(O)[C@@H](OC(=O)c3ccccc3)[C@@H]3[C@]4(OC(C)=O)CO[C@@H]4C[C@H](O)[C@@]3(C)C(=O)[C@H](OC(C)=O)C(=C1C)C2(C)C` the Potency was 16.6 nM (active). In the case of `COC12C(COC(N)=O)C3=C(C(=O)C(C)=C(N)C3=O)N1CC1C2N1C` (centres undefined), the “viability (% of control)” value is reported as 110% (inactive). In the case of `CC(C)[C@]12O[C@H]1[C@@H]1O[C@@]13[C@@]1(C)CCC4=C(COC4=O)[C@@H]1C[C@@H]1O[C@@]13C2=O`, the Potency is reported as 74.2 nM (active). In the case of `C[C@@H]1O[C@@H](O[C@@H]2C=C3CC[C@@H]4[C@H](CC[C@]5(C)[C@@H](c6ccc(=O)oc6)CC[C@]45O)[C@@]3(C)CC2)[C@H](O)[C@H](O)[C@H]1O`, the Potency is reported as 18.6 nM (active). With `CO/C1=C/C(C)=C\[C@@H](C)[C@@H](O)[C@@H](C)C/C(C)=C\C=C/[C@H](OC)[C@@H]([C@@H](C)[C@@H](O)[C@H](C)[C@@]2(O)C[C@@H](O)[C@H](C)[C@@H](C(C)C)O2)OC1=O` the “viability (% of control)” value was 112% [at 15.6 µM] (inactive). In the case of `C[C@@]12OC(=O)[C@]1([C@@H](O)[C@@H]1C=CCCC1)NC(=O)[C@@H]2CCCl`, the Potency is reported as 33.2 nM (active). With `CO[C@H]1CCC(O[C@H]2C[C@H]([C@]3(C)CC[C@]4(C[C@H](O)[C@@H](C)[C@@H]([C@@H](C)/C=C(\C)C(=O)[C@H](C)C[C@H](C)C(=O)O)O4)O3)O[C@]3(O[C@@H]([C@H]4O[C@@](O)(CO)[C@H](C)C[C@@H]4C)C[C@@H]3C)[C@@H]2C)O[C@@H]1C` (some centres undefined) the Potency was 2630 nM (active). For `C/C(=C\c1csc(C)n1)[C@@H]1C[C@@H]2O[C@]2(C)CCC[C@H](C)[C@H](O)[C@@H](C)C(=O)C(C)(C)[C@@H](O)CC(=O)O1`, the Potency was 5.9 nM (active). For `CC1(C)C(=O)N(c2ccc(C#N)c(C(F)(F)F)c2)C(=S)N1Cc1ccc(-c2cn[nH]n2)cc1`, the “viability (% of control)” value was 114% (inactive). In the case of `O=C(NCCCNc1nc(Nc2ccc(N3CCOCC3)cc2)ncc1C1CC1)C1CCC1`, the Potency is reported as 9340 nM (active). With `COc1cc(C(=O)N2CC[C@@H](O)[C@@H](N)C2)cc2nc(-c3cc4ccccc4n3CC3CC3)n(C)c12` the “viability (% of control)” value was 90% (inactive). In the case of `CC(C)CC(N(C)C)C1(c2ccc(Cl)cc2)CCC1` (centres undefined), the “viability (% of control)” value is reported as 102% (inactive). With `COC(=O)[C@]12CCC(C)(C)C[C@H]1[C@H]1C(=O)C=C3[C@@]4(C)C=C(C#N)C(=O)C(C)(C)[C@@H]4CC[C@@]3(C)[C@]1(C)CC2` the Potency was 1480 nM (active). In the case of `O=P1(NCCCl)OCCCN1CCCl` (centres undefined), the “viability (% of control)” value is reported as 107% (inactive).
